# According to publication PMC7862700, “An all-to-all approach to the identification of sequence-specific readers for epigenetic DNA modifications on cytosine”:
# Experiments:
# Test in all cases: DAPPL (digital affinity profiling via proximity ligation, sequencing); 10 mM Tris-HCl pH 7.5, 50 mM NaCl, 1 mM DTT, 4% glycerol, room temperature, 30 min; GST-TFs on glutathione beads, 16-mer random dsDNA library, 0.1% formaldehyde crosslink after washing; high values mean tight binding
# FEV = target: T1, FEV (Homo sapiens, UniProt Q99581 1-238); conditions: protein: recombinant; tags: N-terminal GST; dsDNA, one strand shown
# T1 sequence: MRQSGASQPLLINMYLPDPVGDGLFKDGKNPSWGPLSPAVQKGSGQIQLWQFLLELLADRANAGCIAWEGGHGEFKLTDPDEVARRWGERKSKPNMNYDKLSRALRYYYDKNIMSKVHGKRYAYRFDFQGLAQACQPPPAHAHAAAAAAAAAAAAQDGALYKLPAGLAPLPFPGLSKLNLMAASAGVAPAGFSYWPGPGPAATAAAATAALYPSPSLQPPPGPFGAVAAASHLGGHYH
# Outline: (§1)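 Binding signal is given per hexamer as its read frequency for a factor divided by its frequency in the tag-only sample. GST-fused human transcription factors were expressed in yeast, captured on glutathione beads, barcoded with DNA and pooled with that sample, then incubated with 200 nmole of a 16-mer random double-stranded DNA library in Tris/NaCl/DTT/glycerol buffer for 30 min at room temperature. The pools were then washed, crosslinked, proximity-ligated, amplified by PCR and sequenced on an Illumina NextSeq500.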
# ETV5 = ETV5 (Homo sapiens, UniProt P41161 1-510); conditions: protein: recombinant; tags: N-terminal GST; dsDNA, one strand shown
# Outline: as §1
# HSF1 = HSF1 (Homo sapiens, UniProt Q00613 1-529); conditions: protein: recombinant; tags: N-terminal GST; chain copies: 3; dsDNA, one strand shown
# Outline: as §1
# SPIC = target: T2, SPIC (Homo sapiens, UniProt Q8N5J4 1-248); conditions: protein: recombinant; tags: N-terminal GST; dsDNA, one strand shown
# T2 sequence: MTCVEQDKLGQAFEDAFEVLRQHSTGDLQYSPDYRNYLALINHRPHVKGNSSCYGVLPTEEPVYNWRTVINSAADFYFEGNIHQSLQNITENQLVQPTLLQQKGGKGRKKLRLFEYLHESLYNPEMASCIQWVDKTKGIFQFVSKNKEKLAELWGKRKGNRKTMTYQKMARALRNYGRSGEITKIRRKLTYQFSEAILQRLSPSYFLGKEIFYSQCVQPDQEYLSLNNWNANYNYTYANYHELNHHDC
# Outline: as §1
# ELF4 = ELF4 (Homo sapiens, UniProt Q99607 1-663); conditions: protein: recombinant; tags: N-terminal GST; dsDNA, one strand shown
# Outline: as §1
# ELK4 = target: T3, ELK4 (Homo sapiens, UniProt P28324-2 1-405); conditions: protein: recombinant; tags: N-terminal GST; dsDNA, one strand shown
# T3 sequence: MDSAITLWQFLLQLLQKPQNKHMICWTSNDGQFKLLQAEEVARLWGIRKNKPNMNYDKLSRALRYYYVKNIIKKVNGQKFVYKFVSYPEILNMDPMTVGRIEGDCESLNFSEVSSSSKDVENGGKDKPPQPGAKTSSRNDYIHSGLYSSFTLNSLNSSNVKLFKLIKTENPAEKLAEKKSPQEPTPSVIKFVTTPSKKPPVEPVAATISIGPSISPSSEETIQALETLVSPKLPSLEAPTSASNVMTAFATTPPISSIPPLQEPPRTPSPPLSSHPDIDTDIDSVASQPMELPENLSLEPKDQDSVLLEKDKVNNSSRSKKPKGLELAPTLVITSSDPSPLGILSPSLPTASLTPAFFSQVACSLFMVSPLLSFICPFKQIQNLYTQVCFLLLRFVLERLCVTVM
# Outline: as §1
# ETV2 = target: T4, ETV2 (Homo sapiens, UniProt O00321 1-342); conditions: protein: recombinant; tags: N-terminal GST; dsDNA, one strand shown
# T4 sequence: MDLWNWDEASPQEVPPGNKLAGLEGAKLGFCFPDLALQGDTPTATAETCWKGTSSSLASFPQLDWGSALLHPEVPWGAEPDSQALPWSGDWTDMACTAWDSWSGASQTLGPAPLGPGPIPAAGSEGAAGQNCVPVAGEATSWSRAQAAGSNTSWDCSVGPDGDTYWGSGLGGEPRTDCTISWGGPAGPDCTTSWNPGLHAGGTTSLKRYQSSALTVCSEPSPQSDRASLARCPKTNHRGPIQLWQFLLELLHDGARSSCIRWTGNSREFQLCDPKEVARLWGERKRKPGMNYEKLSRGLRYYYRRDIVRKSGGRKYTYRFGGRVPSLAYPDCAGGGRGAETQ
# Outline: as §1
# ELF3 = target: T5, ELF3 (Homo sapiens, UniProt P78545 1-371); conditions: protein: recombinant; tags: N-terminal GST; dsDNA, one strand shown
# T5 sequence: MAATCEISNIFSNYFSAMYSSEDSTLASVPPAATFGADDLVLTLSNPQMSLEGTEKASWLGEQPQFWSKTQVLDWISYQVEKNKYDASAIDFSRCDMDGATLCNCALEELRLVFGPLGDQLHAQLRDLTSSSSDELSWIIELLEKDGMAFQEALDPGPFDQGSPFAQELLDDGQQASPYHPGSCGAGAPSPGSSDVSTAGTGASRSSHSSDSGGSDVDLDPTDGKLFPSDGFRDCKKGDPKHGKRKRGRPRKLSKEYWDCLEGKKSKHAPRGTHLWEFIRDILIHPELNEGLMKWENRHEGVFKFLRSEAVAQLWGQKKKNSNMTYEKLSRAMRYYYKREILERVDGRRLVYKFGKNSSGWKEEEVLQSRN
# Outline: as §1
# CRX = CRX (Homo sapiens, UniProt O43186 1-299); conditions: protein: recombinant; tags: N-terminal GST; dsDNA, one strand shown
# Outline: as §1
# Sequence of ELF4 (Q99607 whole entry): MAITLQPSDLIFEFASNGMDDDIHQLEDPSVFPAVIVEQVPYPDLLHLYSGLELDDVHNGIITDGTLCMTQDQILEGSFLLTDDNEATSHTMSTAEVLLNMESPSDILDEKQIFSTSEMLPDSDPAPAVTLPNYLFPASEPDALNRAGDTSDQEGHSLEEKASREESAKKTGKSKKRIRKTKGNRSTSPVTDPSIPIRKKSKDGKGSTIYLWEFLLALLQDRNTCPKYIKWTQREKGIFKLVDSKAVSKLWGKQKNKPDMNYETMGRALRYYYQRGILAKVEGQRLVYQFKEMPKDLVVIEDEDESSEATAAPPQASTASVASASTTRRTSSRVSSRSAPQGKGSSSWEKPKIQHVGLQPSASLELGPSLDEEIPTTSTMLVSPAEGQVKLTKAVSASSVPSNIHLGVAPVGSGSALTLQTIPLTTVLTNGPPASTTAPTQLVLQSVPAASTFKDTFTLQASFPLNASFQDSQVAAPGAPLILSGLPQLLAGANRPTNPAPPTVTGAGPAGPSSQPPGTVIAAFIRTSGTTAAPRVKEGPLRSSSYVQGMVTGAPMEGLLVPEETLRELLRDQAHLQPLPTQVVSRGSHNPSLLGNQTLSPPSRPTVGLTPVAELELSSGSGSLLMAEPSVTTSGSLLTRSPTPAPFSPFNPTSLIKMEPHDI
# Sequence of ETV5 (P41161 whole entry): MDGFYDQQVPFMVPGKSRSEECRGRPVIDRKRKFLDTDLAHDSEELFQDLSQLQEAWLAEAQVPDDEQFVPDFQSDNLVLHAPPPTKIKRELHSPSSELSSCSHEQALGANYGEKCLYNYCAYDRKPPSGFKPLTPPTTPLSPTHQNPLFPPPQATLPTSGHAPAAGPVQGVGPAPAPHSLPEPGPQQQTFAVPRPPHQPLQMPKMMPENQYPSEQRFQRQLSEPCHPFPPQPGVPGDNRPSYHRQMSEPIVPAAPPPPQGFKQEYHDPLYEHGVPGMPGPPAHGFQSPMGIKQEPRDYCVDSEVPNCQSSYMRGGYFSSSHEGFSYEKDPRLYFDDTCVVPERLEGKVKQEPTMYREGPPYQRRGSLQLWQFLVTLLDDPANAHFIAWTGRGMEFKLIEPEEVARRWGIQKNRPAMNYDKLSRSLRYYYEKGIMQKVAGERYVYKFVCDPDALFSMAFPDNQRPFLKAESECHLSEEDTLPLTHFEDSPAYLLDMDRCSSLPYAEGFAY
# Sequence of CRX (O43186 whole entry): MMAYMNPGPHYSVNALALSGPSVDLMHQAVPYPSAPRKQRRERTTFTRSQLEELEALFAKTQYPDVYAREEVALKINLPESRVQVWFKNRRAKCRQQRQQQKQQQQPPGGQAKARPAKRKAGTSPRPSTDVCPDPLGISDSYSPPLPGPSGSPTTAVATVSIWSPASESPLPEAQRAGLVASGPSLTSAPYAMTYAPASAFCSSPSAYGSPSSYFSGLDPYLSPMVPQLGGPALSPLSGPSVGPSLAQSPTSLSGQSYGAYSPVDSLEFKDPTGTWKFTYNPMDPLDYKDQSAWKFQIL
# Sequence of HSF1 (Q00613 whole entry): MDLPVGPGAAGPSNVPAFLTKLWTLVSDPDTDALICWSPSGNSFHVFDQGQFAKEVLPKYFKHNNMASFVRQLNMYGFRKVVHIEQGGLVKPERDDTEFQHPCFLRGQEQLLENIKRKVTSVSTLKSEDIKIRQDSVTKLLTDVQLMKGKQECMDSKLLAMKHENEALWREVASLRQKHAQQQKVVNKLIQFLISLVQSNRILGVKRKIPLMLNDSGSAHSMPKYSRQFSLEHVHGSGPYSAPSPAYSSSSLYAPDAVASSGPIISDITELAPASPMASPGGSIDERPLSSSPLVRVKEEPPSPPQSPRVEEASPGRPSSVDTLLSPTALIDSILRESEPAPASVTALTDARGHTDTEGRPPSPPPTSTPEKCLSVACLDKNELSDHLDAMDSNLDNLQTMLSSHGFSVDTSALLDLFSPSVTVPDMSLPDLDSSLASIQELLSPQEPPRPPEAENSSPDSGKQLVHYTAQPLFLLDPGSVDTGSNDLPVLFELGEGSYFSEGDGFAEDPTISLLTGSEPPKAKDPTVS
sequence,measurement,setting,value
TCTGAT,binding signal,FEV,"1.18 fold enrichment (6-mer frequency, TF over GST control)"
same,binding signal,ETV5,"1.23 fold enrichment (6-mer frequency, TF over GST control)"
same,binding signal,HSF1,"1.28 fold enrichment (6-mer frequency, TF over GST control)"
same,binding signal,SPIC,"1.26 fold enrichment (6-mer frequency, TF over GST control)"
same,binding signal,ELF4,"1.24 fold enrichment (6-mer frequency, TF over GST control)"
same,binding signal,ELK4,"1.19 fold enrichment (6-mer frequency, TF over GST control)"
same,binding signal,ETV2,"1.11 fold enrichment (6-mer frequency, TF over GST control)"
same,binding signal,ELF3,"1.17 fold enrichment (6-mer frequency, TF over GST control)"
same,binding signal,CRX,"1.55 fold enrichment (6-mer frequency, TF over GST control)"
